# Test results reported in paper PMC7862700, “An all-to-all approach to the identification of sequence-specific readers for epigenetic DNA modifications on cytosine”.
# Tests used:
# Assay in all cases: DAPPL (digital affinity profiling via proximity ligation, sequencing); 10 mM Tris-HCl pH 7.5, 50 mM NaCl, 1 mM DTT, 4% glycerol, room temperature, 30 min; GST-TFs on glutathione beads, 16-mer random dsDNA library, 0.1% formaldehyde crosslink after washing; high values mean tight binding
# Details in all cases: protein: recombinant; tags: N-terminal GST; dsDNA, one strand shown
# ELK1 = target: T1, ELK1 (Homo sapiens, UniProt P19419 1-428)
# T1 sequence: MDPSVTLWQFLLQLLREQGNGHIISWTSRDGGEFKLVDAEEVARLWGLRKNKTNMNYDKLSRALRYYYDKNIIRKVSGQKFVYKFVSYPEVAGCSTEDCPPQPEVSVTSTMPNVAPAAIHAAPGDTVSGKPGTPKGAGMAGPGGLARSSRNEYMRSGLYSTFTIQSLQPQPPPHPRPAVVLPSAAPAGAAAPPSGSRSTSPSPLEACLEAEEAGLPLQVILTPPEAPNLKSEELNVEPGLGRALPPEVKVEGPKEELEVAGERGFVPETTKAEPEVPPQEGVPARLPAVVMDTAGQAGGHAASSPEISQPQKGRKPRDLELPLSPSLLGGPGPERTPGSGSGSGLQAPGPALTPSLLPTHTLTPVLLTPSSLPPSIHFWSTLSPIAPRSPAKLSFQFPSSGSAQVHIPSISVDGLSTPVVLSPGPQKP
# In short: (§1)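 Human transcription factors were made in yeast as GST fusions, captured on glutathione beads and barcoded with DNA. With a tag-only sample included, the pool was incubated with 200 nmole of a random double-stranded 16-mer DNA library in Tris/NaCl/DTT/glycerol buffer at room temperature for 30 min, then crosslinked with 0.1% formaldehyde after washing, ligated by proximity, amplified and sequenced. For binding signal, each hexamer's read frequency for a factor is divided by its frequency for the tag-only sample.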
# ERG = target: T2, ERG (Homo sapiens, UniProt P11308 1-479)
# T2 sequence: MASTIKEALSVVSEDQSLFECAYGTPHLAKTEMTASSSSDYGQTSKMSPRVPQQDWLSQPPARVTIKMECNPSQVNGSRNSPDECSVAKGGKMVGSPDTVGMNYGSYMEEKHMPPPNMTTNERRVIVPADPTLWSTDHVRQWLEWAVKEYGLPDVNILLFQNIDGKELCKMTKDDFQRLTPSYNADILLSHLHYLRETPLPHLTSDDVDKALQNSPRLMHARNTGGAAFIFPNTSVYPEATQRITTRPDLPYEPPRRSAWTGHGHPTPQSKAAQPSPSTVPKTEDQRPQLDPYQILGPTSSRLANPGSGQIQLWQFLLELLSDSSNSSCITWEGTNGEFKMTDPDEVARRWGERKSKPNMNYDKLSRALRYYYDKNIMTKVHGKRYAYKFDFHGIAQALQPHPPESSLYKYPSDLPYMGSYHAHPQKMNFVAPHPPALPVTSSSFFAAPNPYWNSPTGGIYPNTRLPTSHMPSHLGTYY
# In short: as §1
# EHF = target: T3, EHF (Homo sapiens, UniProt Q9NZC4 1-300)
# T3 sequence: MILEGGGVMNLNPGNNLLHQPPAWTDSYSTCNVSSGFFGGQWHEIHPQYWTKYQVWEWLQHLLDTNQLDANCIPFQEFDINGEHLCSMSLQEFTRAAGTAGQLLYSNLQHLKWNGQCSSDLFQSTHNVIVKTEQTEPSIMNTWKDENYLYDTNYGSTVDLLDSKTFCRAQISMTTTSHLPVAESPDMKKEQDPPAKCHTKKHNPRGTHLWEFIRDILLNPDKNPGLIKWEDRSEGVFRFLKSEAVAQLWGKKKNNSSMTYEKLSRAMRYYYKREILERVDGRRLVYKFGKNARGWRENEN
# In short: as §1
# SPIB = SPIB (Homo sapiens, UniProt Q01892 1-262)
# SPIB, sequence (Q01892 whole entry): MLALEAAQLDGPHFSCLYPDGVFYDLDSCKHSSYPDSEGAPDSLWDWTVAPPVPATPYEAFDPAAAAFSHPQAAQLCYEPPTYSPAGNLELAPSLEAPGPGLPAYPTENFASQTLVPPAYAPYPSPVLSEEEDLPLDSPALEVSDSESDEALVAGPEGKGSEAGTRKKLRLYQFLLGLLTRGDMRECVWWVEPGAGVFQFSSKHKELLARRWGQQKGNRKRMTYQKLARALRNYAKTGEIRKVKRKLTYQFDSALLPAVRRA
# In short: as §1
# ELK3 = target: T4, ELK3 (Homo sapiens, UniProt P41970 1-407)
# T4 sequence: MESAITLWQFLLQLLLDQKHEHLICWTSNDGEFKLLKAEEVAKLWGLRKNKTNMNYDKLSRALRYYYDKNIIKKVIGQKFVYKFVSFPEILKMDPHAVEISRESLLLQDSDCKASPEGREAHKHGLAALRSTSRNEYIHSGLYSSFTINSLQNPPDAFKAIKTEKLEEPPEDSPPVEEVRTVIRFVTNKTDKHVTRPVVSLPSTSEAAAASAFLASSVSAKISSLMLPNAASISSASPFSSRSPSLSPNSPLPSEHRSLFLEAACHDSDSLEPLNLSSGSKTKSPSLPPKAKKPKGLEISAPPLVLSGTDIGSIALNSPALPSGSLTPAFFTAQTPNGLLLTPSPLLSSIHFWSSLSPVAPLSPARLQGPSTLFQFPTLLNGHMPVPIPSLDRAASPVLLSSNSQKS
# In short: as §1
# ETV5 = ETV5 (Homo sapiens, UniProt P41161 1-510)
# ETV5, sequence (P41161 whole entry): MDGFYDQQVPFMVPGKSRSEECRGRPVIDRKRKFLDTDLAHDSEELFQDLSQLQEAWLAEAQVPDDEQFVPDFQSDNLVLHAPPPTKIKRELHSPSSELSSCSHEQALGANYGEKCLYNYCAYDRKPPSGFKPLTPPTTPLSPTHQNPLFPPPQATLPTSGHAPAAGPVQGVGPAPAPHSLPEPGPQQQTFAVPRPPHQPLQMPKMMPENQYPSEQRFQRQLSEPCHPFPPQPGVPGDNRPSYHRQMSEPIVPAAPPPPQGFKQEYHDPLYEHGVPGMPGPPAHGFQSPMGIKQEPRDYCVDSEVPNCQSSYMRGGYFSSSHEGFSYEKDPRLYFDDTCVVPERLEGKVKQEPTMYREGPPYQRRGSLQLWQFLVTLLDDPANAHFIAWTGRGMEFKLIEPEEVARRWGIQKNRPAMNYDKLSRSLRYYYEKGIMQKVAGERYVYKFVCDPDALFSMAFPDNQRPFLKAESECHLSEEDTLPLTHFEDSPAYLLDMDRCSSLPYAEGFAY
# In short: as §1
# SPIC = target: T5, SPIC (Homo sapiens, UniProt Q8N5J4 1-248)
# T5 sequence: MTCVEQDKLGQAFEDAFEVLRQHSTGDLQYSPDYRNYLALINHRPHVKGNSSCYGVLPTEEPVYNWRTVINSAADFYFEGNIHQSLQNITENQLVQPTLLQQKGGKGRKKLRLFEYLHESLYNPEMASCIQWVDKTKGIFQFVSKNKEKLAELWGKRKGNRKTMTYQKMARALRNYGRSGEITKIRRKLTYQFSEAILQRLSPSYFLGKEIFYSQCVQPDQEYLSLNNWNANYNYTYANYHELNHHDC
# In short: as §1
# ELK4 = target: T6, ELK4 (Homo sapiens, UniProt P28324-2 1-405)
# T6 sequence: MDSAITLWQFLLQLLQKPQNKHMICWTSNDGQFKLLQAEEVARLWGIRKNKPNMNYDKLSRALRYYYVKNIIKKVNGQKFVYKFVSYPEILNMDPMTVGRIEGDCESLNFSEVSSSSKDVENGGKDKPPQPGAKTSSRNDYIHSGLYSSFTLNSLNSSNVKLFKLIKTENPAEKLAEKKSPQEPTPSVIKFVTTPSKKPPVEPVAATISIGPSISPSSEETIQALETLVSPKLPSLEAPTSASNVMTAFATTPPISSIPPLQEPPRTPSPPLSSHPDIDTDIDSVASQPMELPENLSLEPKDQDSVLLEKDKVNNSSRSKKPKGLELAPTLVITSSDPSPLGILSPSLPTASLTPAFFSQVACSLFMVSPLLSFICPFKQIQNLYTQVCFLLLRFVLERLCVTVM
# In short: as §1
# ELF3 = target: T7, ELF3 (Homo sapiens, UniProt P78545 1-371)
# T7 sequence: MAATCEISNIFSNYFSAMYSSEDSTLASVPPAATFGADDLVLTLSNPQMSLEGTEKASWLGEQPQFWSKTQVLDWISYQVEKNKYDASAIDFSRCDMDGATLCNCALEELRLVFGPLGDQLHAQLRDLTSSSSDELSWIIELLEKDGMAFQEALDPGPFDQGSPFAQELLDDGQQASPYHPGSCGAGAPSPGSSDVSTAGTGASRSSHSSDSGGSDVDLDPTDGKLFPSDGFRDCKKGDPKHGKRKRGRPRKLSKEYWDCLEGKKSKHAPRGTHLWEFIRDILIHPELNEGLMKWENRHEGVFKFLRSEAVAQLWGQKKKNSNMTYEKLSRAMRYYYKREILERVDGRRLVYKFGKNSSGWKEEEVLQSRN
# In short: as §1
# ETV1 = ETV1 (Homo sapiens, UniProt P50549 1-477)
# ETV1, sequence (P50549 whole entry): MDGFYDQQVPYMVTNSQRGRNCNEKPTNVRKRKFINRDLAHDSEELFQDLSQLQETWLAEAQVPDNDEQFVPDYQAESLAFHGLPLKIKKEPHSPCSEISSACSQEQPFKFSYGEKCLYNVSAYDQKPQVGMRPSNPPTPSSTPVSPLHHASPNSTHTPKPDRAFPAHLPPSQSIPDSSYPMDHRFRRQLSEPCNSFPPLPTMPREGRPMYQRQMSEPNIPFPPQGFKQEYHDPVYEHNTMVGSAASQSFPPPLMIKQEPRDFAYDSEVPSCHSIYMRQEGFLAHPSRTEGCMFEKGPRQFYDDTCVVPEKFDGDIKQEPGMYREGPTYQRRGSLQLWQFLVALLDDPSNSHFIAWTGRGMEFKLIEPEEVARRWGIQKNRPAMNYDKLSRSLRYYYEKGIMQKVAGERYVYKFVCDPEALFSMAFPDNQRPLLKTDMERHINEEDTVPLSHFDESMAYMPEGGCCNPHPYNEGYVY
# In short: as §1
# ETV3L = target: T8, ETV3L (Homo sapiens, UniProt Q6ZN32 1-361)
# T8 sequence: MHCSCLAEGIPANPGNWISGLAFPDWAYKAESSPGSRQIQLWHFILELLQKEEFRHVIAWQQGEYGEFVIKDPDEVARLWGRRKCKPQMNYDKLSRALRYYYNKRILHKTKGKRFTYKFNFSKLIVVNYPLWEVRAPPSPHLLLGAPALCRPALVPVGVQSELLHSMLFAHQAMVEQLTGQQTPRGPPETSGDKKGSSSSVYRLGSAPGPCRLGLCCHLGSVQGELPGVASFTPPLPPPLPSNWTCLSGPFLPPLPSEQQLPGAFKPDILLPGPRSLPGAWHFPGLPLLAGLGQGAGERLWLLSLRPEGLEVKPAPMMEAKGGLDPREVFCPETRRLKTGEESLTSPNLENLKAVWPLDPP
# In short: as §1
# ETS2 = target: T9, ETS2 (Homo sapiens, UniProt P15036 1-469)
# T9 sequence: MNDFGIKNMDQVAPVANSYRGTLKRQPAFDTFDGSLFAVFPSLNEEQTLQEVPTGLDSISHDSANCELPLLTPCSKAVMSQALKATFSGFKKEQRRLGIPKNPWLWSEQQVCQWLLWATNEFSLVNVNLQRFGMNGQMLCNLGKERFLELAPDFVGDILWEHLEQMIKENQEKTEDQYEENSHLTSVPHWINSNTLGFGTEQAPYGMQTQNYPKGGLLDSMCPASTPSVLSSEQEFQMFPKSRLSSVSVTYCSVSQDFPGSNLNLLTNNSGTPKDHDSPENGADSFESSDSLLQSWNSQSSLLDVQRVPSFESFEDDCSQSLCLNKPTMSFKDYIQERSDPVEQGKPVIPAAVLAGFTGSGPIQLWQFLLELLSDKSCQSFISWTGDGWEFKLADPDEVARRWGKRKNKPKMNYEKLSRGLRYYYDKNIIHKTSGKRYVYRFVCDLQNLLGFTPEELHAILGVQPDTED
# In short: as §1
# SPDEF = target: T10, SPDEF (Homo sapiens, UniProt O95238 1-335)
# T10 sequence: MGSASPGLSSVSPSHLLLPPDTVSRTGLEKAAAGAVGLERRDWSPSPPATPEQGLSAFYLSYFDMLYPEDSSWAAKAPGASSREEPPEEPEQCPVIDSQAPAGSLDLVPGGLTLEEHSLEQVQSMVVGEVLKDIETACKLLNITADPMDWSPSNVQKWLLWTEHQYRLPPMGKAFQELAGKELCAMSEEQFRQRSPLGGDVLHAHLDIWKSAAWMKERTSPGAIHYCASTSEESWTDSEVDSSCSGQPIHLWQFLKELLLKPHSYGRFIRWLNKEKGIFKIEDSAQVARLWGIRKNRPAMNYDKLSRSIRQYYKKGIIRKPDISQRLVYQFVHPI
# In short: as §1
# ETV7 = target: T11, ETV7 (Homo sapiens, UniProt Q9Y603 1-341)
# T11 sequence: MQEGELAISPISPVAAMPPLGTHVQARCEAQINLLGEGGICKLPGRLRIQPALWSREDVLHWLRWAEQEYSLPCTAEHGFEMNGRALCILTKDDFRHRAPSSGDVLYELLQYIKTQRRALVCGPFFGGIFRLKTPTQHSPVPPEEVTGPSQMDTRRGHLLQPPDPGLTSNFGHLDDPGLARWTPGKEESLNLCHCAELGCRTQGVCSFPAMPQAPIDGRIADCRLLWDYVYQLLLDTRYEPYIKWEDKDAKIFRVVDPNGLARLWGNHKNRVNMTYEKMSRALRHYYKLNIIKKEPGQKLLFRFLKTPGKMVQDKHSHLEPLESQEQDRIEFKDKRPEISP
# In short: as §1
# ETV3 = target: T12, ETV3 (Homo sapiens, UniProt P41162-2 1-143)
# T12 sequence: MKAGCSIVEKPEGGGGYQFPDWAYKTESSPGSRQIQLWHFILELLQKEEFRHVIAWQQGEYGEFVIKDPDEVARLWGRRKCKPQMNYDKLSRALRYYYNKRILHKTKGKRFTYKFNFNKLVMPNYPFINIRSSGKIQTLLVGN
# In short: as §1
# ETV6 = ETV6 (Homo sapiens, UniProt P41212 1-452)
# ETV6, sequence (P41212 whole entry): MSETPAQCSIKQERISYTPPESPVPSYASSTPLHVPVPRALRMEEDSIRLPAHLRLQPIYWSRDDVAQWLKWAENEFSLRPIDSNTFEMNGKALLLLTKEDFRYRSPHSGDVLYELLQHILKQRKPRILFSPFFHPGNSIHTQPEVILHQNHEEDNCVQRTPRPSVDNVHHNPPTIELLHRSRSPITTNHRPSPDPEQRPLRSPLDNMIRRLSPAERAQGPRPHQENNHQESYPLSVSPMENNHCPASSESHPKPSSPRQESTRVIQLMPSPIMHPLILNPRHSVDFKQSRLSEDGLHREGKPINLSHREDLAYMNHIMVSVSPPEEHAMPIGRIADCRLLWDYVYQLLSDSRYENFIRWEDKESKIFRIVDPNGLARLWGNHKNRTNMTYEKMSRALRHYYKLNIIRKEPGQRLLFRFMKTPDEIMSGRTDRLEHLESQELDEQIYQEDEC
# In short: as §1
sequence,measurement,setting,value
AGTCCT,binding signal,ELK1,"1.06 fold enrichment (6-mer frequency, TF over GST control)"
same,binding signal,ERG,"1.07 fold enrichment (6-mer frequency, TF over GST control)"
same,binding signal,EHF,"1.03 fold enrichment (6-mer frequency, TF over GST control)"
same,binding signal,SPIB,"1.13 fold enrichment (6-mer frequency, TF over GST control)"
same,binding signal,ELK3,"1.01 fold enrichment (6-mer frequency, TF over GST control)"
same,binding signal,ETV5,"1.05 fold enrichment (6-mer frequency, TF over GST control)"
same,binding signal,SPIC,"1.13 fold enrichment (6-mer frequency, TF over GST control)"
same,binding signal,ELK4,"1 fold enrichment (6-mer frequency, TF over GST control)"
same,binding signal,ELF3,"1.03 fold enrichment (6-mer frequency, TF over GST control)"
same,binding signal,ETV1,"1 fold enrichment (6-mer frequency, TF over GST control)"
same,binding signal,ETV3L,"1.02 fold enrichment (6-mer frequency, TF over GST control)"
same,binding signal,ETS2,"1.06 fold enrichment (6-mer frequency, TF over GST control)"
same,binding signal,SPDEF,"1.02 fold enrichment (6-mer frequency, TF over GST control)"
same,binding signal,ETV7,"1.14 fold enrichment (6-mer frequency, TF over GST control)"
same,binding signal,ETV3,"1.01 fold enrichment (6-mer frequency, TF over GST control)"
same,binding signal,ETV6,"1.03 fold enrichment (6-mer frequency, TF over GST control)"
